Screening data deposited in PubChem BioAssay by National Center for Advancing Translational Sciences (NCATS).
EPAC2 antag = Validation qHTS for antagonist of cAMP-regulated guanine nucleotide exchange factor 4 (EPAC2) | Rap guanine nucleotide exchange factor 4 (Homo sapiens), Q8WZA2 | EPAC2 Rap1B BODIPY-GDP exchange, fluorescence | Potency, µM (top dose mostly 112 µM), inactives show at the top dose activity, negative = inhibition, most hits filed as inhibitors | hit rate 1.7% among 16,000 | AID 1645886, 2021;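 further: 100% = activation by cAMP agonist control; nearly all actives have a fitted effect of over 40% in size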
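Fluorescent exchange read-out: 100 nM EPAC2 with 250 nM RAP1B–BODIPY-GDP and 50 uM GDP; BODIPY-GDP release lowers fluorescence. Read at 480/540 nm every 5 min for 30 min at room temperature; normalized to 6.5 mM cAMP.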
EPAC1 agonist = Validation qHTS for agonist of cAMP-regulated guanine nucleotide exchange factor 3 (EPAC1). Rap guanine nucleotide exchange factor 3 (Homo sapiens), O95398. hit rate 1% among 16,000. EPAC1 Rap1b BODIPY-GDP exchange, fluorescence. Potency, µM, inactives show max response, positive = active, actives largely listed as activators; further: nearly all actives have a fitted effect of over 70% in size
Target sequence (O95398 whole entry, looked up): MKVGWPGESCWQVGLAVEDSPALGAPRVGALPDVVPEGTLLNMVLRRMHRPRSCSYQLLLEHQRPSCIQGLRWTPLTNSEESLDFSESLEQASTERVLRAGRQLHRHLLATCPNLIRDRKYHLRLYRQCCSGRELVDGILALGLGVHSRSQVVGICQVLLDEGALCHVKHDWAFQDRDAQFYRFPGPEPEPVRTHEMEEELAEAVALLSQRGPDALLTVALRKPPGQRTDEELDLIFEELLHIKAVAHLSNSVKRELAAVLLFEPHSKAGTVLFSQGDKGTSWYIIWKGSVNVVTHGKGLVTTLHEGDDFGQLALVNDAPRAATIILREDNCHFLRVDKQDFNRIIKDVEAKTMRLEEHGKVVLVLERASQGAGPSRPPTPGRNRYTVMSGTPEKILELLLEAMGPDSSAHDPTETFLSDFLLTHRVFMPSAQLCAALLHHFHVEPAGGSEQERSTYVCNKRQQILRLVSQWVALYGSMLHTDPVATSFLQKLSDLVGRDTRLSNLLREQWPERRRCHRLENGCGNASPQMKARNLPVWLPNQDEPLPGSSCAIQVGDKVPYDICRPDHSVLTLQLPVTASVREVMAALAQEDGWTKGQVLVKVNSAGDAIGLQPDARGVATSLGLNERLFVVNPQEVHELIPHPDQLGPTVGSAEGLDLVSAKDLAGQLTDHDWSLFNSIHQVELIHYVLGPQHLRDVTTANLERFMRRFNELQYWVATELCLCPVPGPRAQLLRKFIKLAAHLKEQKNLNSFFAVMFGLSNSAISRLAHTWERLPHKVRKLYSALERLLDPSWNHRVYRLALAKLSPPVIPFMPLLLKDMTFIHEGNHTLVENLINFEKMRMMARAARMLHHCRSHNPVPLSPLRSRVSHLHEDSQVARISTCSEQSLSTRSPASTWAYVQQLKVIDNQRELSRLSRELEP
The depositor's hits bear a star; i = inactive; ? = inconclusive; ! = not confirmed by another sample. A selection: hits, their analogues and other compounds. The true share with any hit is near 3.1%. The call rests on the fitted dose curve; in most records, active means well fitted curve in the direction sought with a large enough effect; inconclusive means small, poorly fitted or top-dose-only effect, or another doubt; inactive means no such curve, though single readings can be large; an effect the other way counts as inactive or inconclusive. Unless noted, on the % scale 0 is the no-effect control and ±100 the full control effect; potency means the concentration at half of the fitted maximal effect.

SMILES | EPAC2 antag | EPAC1 agonist
COc1ccccc1CCNc1ncnc2sc(C(=O)N3CCCC3)c(C)c12 | -26% | 6%
O=C(/C=C/c1ccc(O)cc1)c1ccc(O)cc1O | ? | -4%
CCC1(C2CCN(C(=O)c3ccc(C)c(C)c3)CC2)NC(=O)N(CCc2scnc2C)C1=O (stereo unspecified) | -18% | -20%
Brc1c(Br)c(Br)c2n[nH]nc2c1Br | 40µM* | -25%
COCC1CCCN(Cc2ccc3c(c2)CN(C(=O)c2cc(-c4ccccc4)n[nH]2)CCO3)C1 (stereo unspecified) | -6% | -14%
COc1cccc2ccc(CN3CCC4(CC3)c3ccccc3[C@@H](NC(=O)c3ccccc3)[C@@H]4O)nc12 | 20% | -1%
COc1ccc2c(c1)OCC(Cc1ccc(OC)c(OC)c1)C2O (stereo unspecified) | ? | -12%
CC(=O)Oc1ccc2c(c1C(C)C)CCC1C(C)(C)CCC[C@@]21C (stereo partly specified) | -28% | 100µM*
CN[C@@H]1[C@@H](O)[C@@H](O[C@@H]2[C@@H](O)[C@H](O[C@H]3O[C@H](CN)[C@@H](O)[C@H](O)[C@H]3O)[C@@H](N)C[C@H]2NC(=O)C(O)CN)OC[C@]1(C)O (stereo partly specified) | -1% | 5%
COC(=O)[C@H]1[C@@H]2C[C@@H]3c4[nH]c5ccccc5c4CCN3C[C@H]2CC[C@H]1O | -7% | -3%
C#CCN(C1CCCC1)S(=O)(=O)C=C | -11% | ?
O=C(O)COc1ccc(C(=O)c2cccs2)c(Cl)c1Cl | -6% | -12%
COc1ccccc1C1CN(Cc2cn(C)nc2C)Cc2ccccc2O1 (stereo unspecified) | -25% | -9%
CC(C)=CCc1c2c(c3occ(-c4ccc(O)c(O)c4)c(=O)c3c1O)C=CC(C)(C)O2 | 25µM* | -151%
O=C(c1ccco1)N1CCC2(CC1)CN(c1cccc(-c3ccccc3)c1)C2 | ? | 100µM*
COc1ccc(CNC(=O)c2cnn(-c3nccc(-c4ccco4)n3)c2C)cc1OC | 1% | 3%
COc1cccc(-c2nc3cc4c(cc3cc2CN(C(=O)c2csc(C)n2)C2CC2)CCC4)c1OC | -2% | 0%
CCNC(=O)[C@@H]1CCCN1C(=O)[C@H](CCCN=C(N)N)NC(=O)[C@H](CC(C)C)NC(=O)[C@@H](Cc1c[nH]c2ccccc12)NC(=O)[C@H](Cc1ccc(O)cc1)NC(=O)[C@H](CO)NC(=O)[C@H](Cc1c[nH]c2ccccc12)NC(=O)[C@H](Cc1cnc[nH]1)NC(=O)[C@@H]1CCC(=O)N1 | 2% | 0%
O=C([C@@H]1C[C@@H](Sc2nc3ccccc3[nH]2)CN1Cc1c(F)cccc1F)N1CCOCC1 | -27% | -9%
Cc1cc(N)c2cc(NC(=O)Nc3ccc4nc(C)cc(N)c4c3)ccc2n1 | 40µM* | 56µM*
CCOC(=O)C[C@H]1c2ccccc2S(=O)(=O)N1Cc1cccc(C(F)(F)F)c1 | 56µM* | -8%
CCOC(=O)N1CCC(=C2c3ccc(Cl)cc3CCc3cccnc32)CC1 | 35µM*! | 16%
CCC(C)[C@H]1COCCS(=O)(=O)N1Cc1ccc(Cl)cc1Cl (stereo partly specified) | 28µM* | -30%
COc1cccc(-c2nc(NCc3ccc(OC)cc3OC)c3ccccc3n2)c1 | -21% | ?
O=c1c(-c2ccc(Cl)cc2)nc2cncnc2n1Cc1ccccc1Cl | -22% | 112µM*
SMILES | EPAC2 antag | EPAC1 agonist
CCOC(=O)C1=C(C)NC(C)=C(C(=O)OCC)C1c1c(F)c(F)c(F)c(F)c1F | 35µM* | -23%
COc1cccc(-c2nc(NCc3ccccc3OC)c3ccccc3n2)c1 | -23% | ?
COc1ccc(OC)c(/C=C/c2cc3ccccc3cn2)c1 | -2% | 18%
CN1CCN(CCCN2c3ccccc3Sc3ccccc32)CC1 | 3% | 9%
COc1cc(=O)n2c(c1C(=O)N(C)C(C)c1ccco1)CCN(C(=O)c1ccc(C(C)=O)cc1)CC2 (stereo unspecified) | -15% | 18%
O=C1CCN(Cc2ccccc2)CCN1[C@H](COc1ccccc1)Cc1ccccc1 | 79µM* | -7%
COc1cc(-c2coc3cc(OCc4ccccc4)c(OC)c(O)c3c2=O)cc(O)c1OC | -18% | 112µM*
CC(=O)c1ccccc1-c1ccc2c(c1)CC(CNC(=O)c1cc(C)on1)O2 (stereo unspecified) | -20% | 5%
CCC1(C2CCN(Cc3c(C)[nH]c4ccccc34)CC2)NC(=O)N(Cc2ccc3c(c2)OCO3)C1=O (stereo unspecified) | -31% | 12%
NC(=O)CC[C@@H]1NC(=O)[C@H](Cc2ccccc2)NC(=O)[C@H](Cc2ccc(O)cc2)NC(=O)CCSSC[C@@H](C(=O)N2CCC[C@H]2C(=O)N[C@@H](CCCN=C(N)N)C(=O)NCC(N)=O)NC(=O)[C@H](CC(N)=O)NC1=O | -22% | 4%
Cc1cc(C)c(S(=O)(=O)Nc2cccc(C(F)(F)F)c2)c(C)c1 | 40µM* | -11%
COc1cccc(Nc2ncc3nc(-c4ccc(Cl)cc4)c(=O)n(CCC#N)c3n2)c1 | ? | -195%
COCCOC(=O)C1=C(C)NC(C)=C(C(=O)OC(C)C)[C@@H]1c1cccc([N+](=O)[O-])c1 | 50µM* | 0%
COc1cccc(Nc2ncc3nc(-c4ccc(F)cc4)c(=O)n(C)c3n2)c1 | -5% | -72%
CC(C)(Sc1ccc(CCN(CCCCC2CCCCC2)C(=O)NC2CCCCC2)cc1)C(=O)O | 45µM*! | -4%
COc1cc(=O)n2c(c1C(=O)N(C)Cc1ccsc1)CCN(Cc1cnn(C)c1C)CC2 | ? | 12%
COCCn1c(=O)c(-c2ccc(F)cc2)nc2cnc(Nc3cccc(OC)c3)nc21 | -10% | 22%
COc1ccc(-c2oc3ccccc3c(=O)c2O)cc1 | -10% | -5%
Brc1c(Br)c(Br)c2[nH]cnc2c1Br | -1% | -9%
CC(C)C[C@@H](CO)N1CCN(Cc2ccccc2)CCC1=O | ? | -2%
COc1cc(-c2cc(C)c3cccc(OC)c3n2)cc2c1OCCN(C(=O)CCn1ccc(C)n1)C2 | -2% | 1%
Cc1cc2nc3c(=O)[nH]c(=O)nc-3n(C[C@H](O)[C@H](O)[C@H](O)COP(=O)(O)OP(=O)(O)OC[C@H]3O[C@@H](n4cnc5c(N)ncnc54)[C@H](O)[C@@H]3O)c2cc1C | i | 112µM*
COc1ccc2c(=O)c(OC)c(-c3ccccc3)oc2c1 | 11µM* | -8%
Cc1cnc(-n2ncc(C(=O)NCCc3ccncc3)c2-c2cccs2)nc1-c1ccc(F)cc1 | -24% | ?
CN(C(=O)c1cnn(-c2nccc(-c3ccccc3C(F)(F)F)n2)c1C1CC1)C1CCOC1 (stereo unspecified) | -19% | -2%
CC1(COc2ccc(C[C@H]3SC(=O)NC3=O)cc2)CCCCC1 | ? | -14%
